These molecules were tested on PRMT1 (protein arginine N-methyltransferase 1) (assay: PRMT1 binders on small-molecule microarrays, primary screen, biochemical, small-molecule microarray, 635 nm fluorescence (AID 1088;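 also: binding of Prmt1 protein to compounds spotted on small-molecule microarray slides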)). Settings: small-molecule microarray binding, higher = more signal.
COc1ccc([Si](C)(C)[C@@H]2[C@@H](CC(=O)N(CCO)Cc3ccccc3)O[C@]3(C(=O)N(Cc4cccc(N5CCC5=O)c4)c4ccccc43)[C@H]2C)cc1 was tested, and the composite z-score was 1.56.
Work on CN(C)CCCC[C@@H]1NC(=O)[C@@H]2C[C@H](C(=O)O)[C@H](c3ccc(O)cc3)N2C1=O yielded a composite z-score of 1.41.
Molecule CCOC(=O)C1=CCC(c2cccc3ccccc23)N(S(=O)(=O)c2ccc(C)cc2)C1 (stereo unspecified) has a composite z-score of 0.614.
CO[C@@H]1COC(=O)CC=C[C@@H](C)[C@H](OC)COC(=O)CC=C[C@H]1C was tested, and the composite z-score was -0.0399.
C=C(COC)/C(=C/C[C@H](OC(C)=O)c1ccc(OCCO)cc1)c1cnc2ccccc2c1 showed a composite z-score of 1.46.
CO[C@H]1O[C@H](CO)[C@@H](OC(=O)Nc2ccc(Oc3ccccc3)cc2)[C@H](OC(=O)Nc2ccccc2-c2ccccc2)[C@H]1OC(=O)Nc1ccccc1-c1ccccc1 gave a composite z-score of 1.54.
For CCC1=C2CN(Cc3ccccc3Br)[C@@H]([C@@H](O)Cc3ccccc3)C2C=CCC1 (stereo partly specified), the composite z-score was 1.24.
[N-]=[N+]=NCc1ccccc1C[C@@]1(C(=O)N2CCOCC2)N=C(c2ccc(OCCCO)cc2)O[C@@H]1c1ccccc1N=[N+]=[N-] gave a composite z-score of 1.56.
For C=CC(=O)O[C@@H](Cc1ccccc1)[C@H]1C2C=CCCC=C2CN1Cc1cccc(Cl)c1 (stereo partly specified), the composite z-score was -2.25.
NC(=O)[C@H]1[C@@H]2C(=O)O[C@@H](c3ccccc3)[C@@H](c3ccccc3)N2[C@@H](c2ccc(O)cc2)[C@]12C(=O)Nc1ccc(C#CCCO)cc12 was tested, and the composite z-score was -0.484.
Molecule NC(=O)NCC#Cc1ccc2c(c1)[C@]1(C(=O)N2)[C@H](C(N)=O)[C@H]2C(=O)O[C@H](c3ccccc3)[C@H](c3ccccc3)N2[C@@H]1c1ccccc1OCCO has a composite z-score of 1.22.
